Source: PubChem BioAssay (National Center for Advancing Translational Sciences (NCATS))
Hits are enriched below; roughly 10% of the tested compounds scored in any of these assays.
NIH3T3 tox: NIH 3T3 cell cytotoxicity. NIH 3T3 viability, CellTiter-Glo ATP luminescence, 48-72 h. Potency, µM (titrated, usually from 96.7 µM), actives largely listed as inhibitors. actives 4.3% (n = 94,000); note: nearly all actives have a fitted effect of over 55% in size
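Viability of NIH 3T3 cells after 48 or 72 hr compound treatment at 37 °C was assessed by CellTiter-Glo, with luminescence imaged following a 10 min room-temperature step.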
HEK293 tox: kills HEK 293 cells | AID 1345083 | Potency, µM (top dose mostly 115 µM), hits mostly inhibitors | HEK 293 viability, ATP luminescence (CellTiter-Glo), 48-72 h | actives 6.6% (n = 94,000); note: nearly all actives have a fitted effect of over 60% in size
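CellTiter-Glo luminescence (cellular ATP) was read after 48 or 72 hr of compound exposure at 37 degree Celsius. Cells were HEK 293 plated at 250 cells/well.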
FLuc inh: inhibitors of firefly (Photinus pyralis) luciferase | actives 2.5% (n = 76,000) | AID 1347043 | purified P. pyralis luciferase, luminescence, biochemical | Potency, µM (doses to about 115 µM), usual class: inhibitors | P08659; note: nearly all actives have a fitted effect of over 65% in size
Target sequence (P08659 whole entry, looked up): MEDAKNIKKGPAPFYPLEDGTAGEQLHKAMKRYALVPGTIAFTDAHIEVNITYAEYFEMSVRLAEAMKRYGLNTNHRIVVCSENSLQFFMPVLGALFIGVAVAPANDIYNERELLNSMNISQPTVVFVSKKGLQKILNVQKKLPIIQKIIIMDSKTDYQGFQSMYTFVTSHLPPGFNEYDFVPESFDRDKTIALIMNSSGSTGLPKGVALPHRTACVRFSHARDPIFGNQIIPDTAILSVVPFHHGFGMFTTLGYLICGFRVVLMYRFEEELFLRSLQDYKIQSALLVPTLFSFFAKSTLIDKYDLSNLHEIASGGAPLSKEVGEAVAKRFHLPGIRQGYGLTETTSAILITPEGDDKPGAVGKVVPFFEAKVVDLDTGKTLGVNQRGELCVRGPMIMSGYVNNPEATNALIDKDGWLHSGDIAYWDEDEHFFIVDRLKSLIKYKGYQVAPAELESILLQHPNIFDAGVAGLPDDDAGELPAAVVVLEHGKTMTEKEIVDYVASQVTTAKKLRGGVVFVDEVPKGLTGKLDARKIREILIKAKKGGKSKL
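Purified 10nM P. pyralis luciferase with 10uM D-luciferin and 10uM ATP in 50mM Tris acetate pH 7.5, 10mM Mg acetate, 0.01% Tween-20, 0.05% BSA. qHTS titration; luminescence read by CCD imager.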
NPR1 antag: human Npr1 receptor antagonism | P16066 | HEK293 hNpr1 GloSensor cGMP, ANP-stimulated luminescence | Potency, µM (highest dose often 46.3 µM), hits mostly inhibitors | actives 1.6% (n = 76,000); calls by dose curve; note: nearly all actives have a fitted effect of over 60% in size
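Compound pre-incubated 30 min at room temperature on GloSensor-loaded HEK293 cells stably carrying hNpr1 and the pGS-40F cGMP biosensor. Stimulation uses hNppA at 0.1 nM final; luminescence is taken at baseline and 20 min post-agonist.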
GPT2 inhibitor: blocks human glutamate pyruvate transaminase 2; Q8TD30; Recombinant GPT2, coupled pyruvate oxidase/HRP Amplex Red fluorescence; Potency, µM (top dose mostly 57.7 µM), usual class: inhibitors; actives 0.25% (n = 100,000); AID 1671188; note: nearly all actives have a fitted effect of over 60% in size
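GPT2 10ng/uL, a-KG 250uM, L-Ala 2mM, HEPES pH7.5 + 0.0001% Tween; 30 min RT. Then Amplex mix (PO/HRP/ThPP), 30 min RT dark, fluorescence. AOA 50uM used as positive control.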
Numbers stand for hits; 0 = inactive; ? = inconclusive; - = no result shown. Unless noted, calls come from the whole dose curve; as a rule, active = well fitted curve in the direction sought with a large enough effect; inconclusive = small, poorly fitted or top-dose-only effect, or another doubt; inactive = no such curve, though single readings can be large; an effect the other way counts as inactive or inconclusive.

SMILES	NIH3T3 tox	HEK293 tox	FLuc inh	NPR1 antag	GPT2 inhibitor
COCCNC(=O)c1cc(-c2ccc(OC)cc2)nc2c1c(C1CCCN1)nn2C (stereo not given)	?	0	-	-	0
CC(C)(C)NC(=O)C[C@@H]1CCNC[C@@H]1Cc1cc(COc2ccccc2)on1	0	?	0	0	0
C[C@H]1[C@@H]2[C@@H](O)C([C@H](C)C(=O)NCc3ccc(F)cc3)CC[C@@]2(C)CC[C@@H]1NC(=O)c1cnccn1 (stereo not given in full)	0	0	0	0	0
c1ccc(-c2nnc3ccc(N4CCc5ccccc5C4)nn23)nc1	?	70.8µM	0	0	0
O=C(NC1CCCC1)NC1CCN(C(=O)c2ccc(-c3cccs3)cc2)CC1	?	?	-	-	0
Cc1ccc(O)c(CN2CC[C@@H](c3ccc4ccccc4c3)[C@H](O)C2)n1	?	44.7µM	0	?	0
Cc1cnc(-c2ccccc2)n1CCNC(=O)C(C)c1ccccc1 (stereo not given)	0	0	-	-	0
O=C(C1CCCN([S+](=O)([O-])c2cccc(C(F)(F)F)c2)C1)N1CCCC(c2nc3ccncc3[nH]2)C1 (stereo not given)	?	44.7µM	-	-	0
CNC(=O)CCn1ncc2cc(OC3CCc4cccc(-c5ccc(OC)cc5)c43)ccc21 (stereo not given)	50.1µM	79.4µM	0	0	0
COc1ccc(NC(=O)c2cc3sc(C)c(CN4CCCCC4)c3[nH]2)cc1OC	40µM	?	0	0	?
Cc1nn(-c2ccccc2)c2c1C(C(C)C)N(C1CN(C(=O)c3ccccc3)C1)C2=O (stereo not given)	?	45µM	-	-	-
O=C(Nc1ccc(Cl)cc1)N1CCCC(C(=O)N2CCC(N3CCOC3=O)CC2)C1 (stereo not given)	0	0	-	-	0
C[C@@H]1C(=O)O[C@H]2[C@H]1CC[C@@]1(C)Cc3sc(Nc4ccc(C(=O)O)cc4)nc3[C@@H](C)[C@H]21	0	0	1µM	13µM	?
CN1C[C@@H](NC(=O)CC(C)(C)CC(=O)O)C[C@H]1c1nc(-c2ccc3c(c2)OCO3)no1	0	0	50µM	0	0
N[C@@H]1CCN(Cc2ccccc2OCc2ccc(Cl)cc2)C[C@H]1O	28µM	22µM	0	0	0
CCCCn1c(=O)c(C(=O)N2CCN(C(C)=O)CC2)nc2cccnc21	0	0	-	-	0
O=C(NCc1ccccc1)c1ccc2nnc(C3CCCC3)n2c1	79µM	0	-	-	0
Cc1nn(-c2ccccc2)c2c1C(C1CC1)N(CC1CN(C(=O)N(C)C)C1)C2=O (stereo not given)	?	45µM	-	-	-
COc1ccc(-c2cc(C[C@@H]3CC[C@H](O)[C@@H](CN(Cc4ccccc4OC)Cc4ccccc4OC)O3)no2)cc1	?	?	?	10µM	0
COc1ccc(NC(=O)Cn2c(-c3ccccc3)nc(C)c(CCO)c2=O)cc1OC	?	?	0	0	0
COc1ccc2c(c1)CN(Cc1ccccc1)C(=O)CCN2CC(O)Cc1ccccc1 (stereo not given)	?	79µM	-	-	-
Cc1ccc([S+](=O)([O-])N2CCC(C(=O)N3CCC4(CC3)CC(=O)Nc3ccccc3O4)CC2)cc1	?	?	-	-	0
COc1ccc(C(=O)NC[C@@H]2C=C(C)[C@H](Cc3nc4ccncc4[nH]3)C[C@H]2C(C)C)cc1	?	89µM	0	0	0
O=C(c1ccc(F)cc1)N1CCc2nc(-c3ccccc3)nc(-c3ccc(Cl)cc3)c2C1	?	?	0	0	0
O=C(NC1CC1)c1nc(-c2cc(Cl)cc(Cl)c2)c2ccccn12	0	?	0	0	0
SMILES	NIH3T3 tox	HEK293 tox	FLuc inh	NPR1 antag	GPT2 inhibitor
Cc1noc2c(-c3cccnc3NC3CCC(O)CC3)cc(-c3ccccc3)nc12 (stereo not given)	?	?	0	0	0
CC1=C[C@@H](CNC(=O)CC(C)(C)CC(=O)O)[C@H](C(C)C)C[C@H]1Cc1nc2ccc(F)cc2[nH]1	0	0	0	0	0
O=C(c1ccccc1)N1CCCC(n2cc(-c3nc(-c4ccccc4)no3)nn2)C1 (stereo not given)	?	?	?	12.6µM	0
CCN(CC1CCCN(CCc2cccc(OC)c2)C1)C(=O)c1cc(C)no1 (stereo not given)	0	0	0	0	0
CN(CC(=O)N1CCC(CCOc2ccccc2F)C1)S(=O)(=O)c1ccc2c(c1)oc(=O)n2C (stereo not given)	?	39.8µM	0	0	0
CCOC(=O)c1ccc(NC(=O)N2Cc3[nH]cnc3C[C@H]2c2nc(-c3ccc(OC(F)(F)F)cc3)no2)cc1	25µM	?	?	0	0
Cc1ccc(NC(=O)N2CC3CC(C2)[C@H]2CCCC(=O)N2C3)cc1 (stereo not given in full)	0	0	?	0	0
CCN1C(=O)CCN(Cc2ccc(F)c(F)c2)CC12CCOCC2	0	0	-	-	0
COc1cccc(NC(=O)O[C@@H]2CO[C@H]3[C@@H]2OC[C@@H]3Nc2nccc(-c3cccc(F)c3)n2)c1	?	44.7µM	0	0	0
Cc1nn(-c2ccccc2)c2c1C(C(C)C)N(C1CCN(C(=O)c3ccc(C(F)(F)F)cc3)CC1)C2=O (stereo not given)	0	0	-	-	-
COc1ccccc1CN1CCC2(CC1)OC(=O)N(Cc1ccccc1)C2(C)c1ccccc1 (stereo not given)	?	50µM	0	0	0
O=C(Nc1cccc(C(F)(F)F)c1)c1cnc2c(c1)N(Cc1ccccc1)CCC2	31.6µM	63.1µM	0	0	0
O=C(NCC1CCCCCC1)[C@@H]1CCCN1c1nccc(Nc2ccccc2Cl)n1	32µM	25µM	-	-	0
O=C(c1ccc2oc(-c3ccncc3Cl)nc2c1)N1CCCCC1	?	?	-	-	0
O=C(NC1CCCN(Cc2ccc(-c3cncnc3)cc2)C1)c1cccc(Cl)c1 (stereo not given)	0	?	-	-	0
O=C(OCc1ccccc1)N1CCOCC12CCN(Cc1ccc(O)cc1)CC2	79.4µM	?	0	0	0
CC(C)(O)/C=C1/C(=O)C(C)(C)C(=O)C(C)(C)C1(O)O[C@@H]1O[C@H](COC(=O)c2cc(O)c(O)c(O)c2)[C@@H](O)[C@H](O)[C@H]1O (stereo not given in full)	-	-	-	-	0
CC(C)[C@H](C(=O)Nc1ccc(C(=O)NO)cc1)c1ccccc1	-	-	-	-	0
COc1ccc(-c2cc3nc4c(c(=O)n3[nH]2)CN(C(=O)Cc2ccccc2)CC4)cc1	0	0	?	0	0
Cc1cccc(-c2noc(-c3nc(C)no3)n2)c1	0	0	25.1µM	0	?
COc1ccc(Nc2ccc3c(n2)CN(Cc2nc4ccccc4s2)C(=O)CO3)cn1	?	50µM	?	?	0
COc1cccc(CNC[C@H]2O[C@H](Cc3cc(-c4ccccc4)on3)CC[C@@H]2O)c1	?	112µM	0	0	0
O=C(CCc1ccccc1)N1CCNc2cnc(Nc3ccc(-n4ccnc4)cc3)nc2C1	?	?	0	0	0
Cc1ccc(NC(=O)c2ccc(CN3C(=O)NC4(CCOCC4)C3=O)cc2)cc1	0	?	16µM	0	0
COc1cccc(CCC(=O)N2CCC(c3nc(C4CCOCC4)no3)C2)c1 (stereo not given)	0	?	0	0	0
CC(=O)NC1CCN(Cc2ccc(-c3ccsc3)cc2)C1 (stereo not given)	?	?	-	-	0
CN(C)C(=O)NCC(=O)N1C[C@@H](C(=O)O)[C@H](c2ccc3c(c2)OCO3)C1	0	0	0	0	0
